# Data: PubChem BioAssay (EPA / NIEHS)
# Several values for one entry are separate records, joined by “and”; a condition that tells them apart may be missing. Equal entries are not always repeated. The source holds several records for some structures; these can differ, active in one and inactive in another. Activity calls are given as the source filed them. How the source made its calls: active means hit-call score of the fitted dose curve at least 0.9, where 1 is the maximum; inactive means score below 0.9.
# Tests used:
# [1] = biological target: Bile acid receptor (Homo sapiens) (UniProt Q96RI1); assay: ATG_IR1_CIS: Attagene CIS-FACTORIAL HepG2 Assay for human Nuclear Receptor Subfamily 1 Group H Member 4 (NR1H4), IR1 submotif (AID 2282946); settings: IR1 reporter transcription, actives raise or lower the signal
# Bile acid receptor (Homo sapiens), sequence (Q96RI1 whole entry, looked up, the tested form may be a part): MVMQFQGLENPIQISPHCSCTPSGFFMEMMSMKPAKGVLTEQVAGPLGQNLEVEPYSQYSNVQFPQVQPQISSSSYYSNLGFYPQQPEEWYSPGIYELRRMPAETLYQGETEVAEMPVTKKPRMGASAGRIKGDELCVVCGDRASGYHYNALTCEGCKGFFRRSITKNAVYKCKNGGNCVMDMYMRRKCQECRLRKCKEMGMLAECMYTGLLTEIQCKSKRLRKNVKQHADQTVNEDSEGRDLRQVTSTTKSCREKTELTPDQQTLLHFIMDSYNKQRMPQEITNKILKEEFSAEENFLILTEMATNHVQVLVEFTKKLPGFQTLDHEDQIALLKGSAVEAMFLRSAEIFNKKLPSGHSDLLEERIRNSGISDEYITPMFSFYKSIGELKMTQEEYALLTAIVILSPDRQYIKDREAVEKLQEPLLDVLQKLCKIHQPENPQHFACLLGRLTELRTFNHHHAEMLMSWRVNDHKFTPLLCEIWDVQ
# How it was run: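 Cells (human HepG2) carry transiently transfected cis-promoter reporter transcription units. Compounds are incubated 24 h, total RNA is reverse-transcribed and amplified, and labelled fragments are resolved by capillary electrophoresis. Curves use DMSO as baseline.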
# [2] = ATG_GRE_CIS: Attagene CIS-FACTORIAL HepG2 Assay for human Glucocorticoid Response Elements (GRE) (AID 2282947); settings: HepG2 GRE cis-reporter, Attagene multiplex mRNA; actives raise or lower the signal
# How it was run: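 Transient MRTU transfection of human HepG2 liver cells; cis-regulated reporters report endogenous factors. 24 h dosing → RNA isolation → RT-PCR → 6-FAM primer extension → HpaI cut → CE fragment analysis. Bidirectional fit, DMSO negative control.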
# [3] = ATG_ISRE_CIS: Attagene CIS-FACTORIAL HepG2 Assay for human Interferon Regulatory Factor 1 (IRF1) binding to an Interferon-Stimulated Response Element (ISRE) (AID 2282948); settings: HepG2 ISRE cis-reporter (Attagene), mRNA transcription readout; actives raise or lower the signal
# How it was run: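 Transiently transfected HepG2 cells carrying cis-element reporter units, dosed 24 hours. Reporter mRNA quantified by RT-PCR, fluorescent primer extension, HpaI digestion and capillary electrophoresis. Bidirectional fitting relative to DMSO.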
# [4] = ATG_M_32_CIS: Attagene CIS-FACTORIAL HepG2 Assay for M32 Transcription Factor (Internal Marker) (AID 2282949); settings: HepG2 Attagene cis-factorial M32 reporter, mRNA; actives raise or lower the signal;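 further: background control marker of the multiplexed CIS panel rather than a real target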
# How it was run: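 Fluorescent capillary electrophoresis peaks of HpaI-digested, FAM-labelled RT-PCR reporter products give the signal. Source: transiently transfected human liver HepG2 cells, 24 h after chemical dosing; bidirectional fitting against DMSO.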
# [5] = ATG_M_06_CIS: Attagene CIS-FACTORIAL HepG2 Assay for M06 Transcription Factor (Internal Marker) (AID 2282950); settings: HepG2 Attagene CIS-FACTORIAL M06 internal marker reporter; actives raise or lower the signal
# How it was run: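 Internal background marker within multiplexed cis-reporter HepG2 system. Cells transiently transfected, dosed 24 h; reporter mRNA measured by RT-PCR, HpaI digestion and capillary electrophoresis. Bidirectional fit relative to DMSO.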
# [6] = biological target: Hypoxia-inducible factor 1-alpha (Homo sapiens) (UniProt Q16665); assay: ATG_HIF1a_CIS: Attagene CIS-FACTORIAL HepG2 Assay for human Hypoxia Inducible Factor 1 (HIF1A) (AID 2282951); settings: HepG2 Attagene cis-factorial HIF1a reporter transcription; actives raise or lower the signal
# Hypoxia-inducible factor 1-alpha (Homo sapiens), sequence (Q16665 whole entry, looked up): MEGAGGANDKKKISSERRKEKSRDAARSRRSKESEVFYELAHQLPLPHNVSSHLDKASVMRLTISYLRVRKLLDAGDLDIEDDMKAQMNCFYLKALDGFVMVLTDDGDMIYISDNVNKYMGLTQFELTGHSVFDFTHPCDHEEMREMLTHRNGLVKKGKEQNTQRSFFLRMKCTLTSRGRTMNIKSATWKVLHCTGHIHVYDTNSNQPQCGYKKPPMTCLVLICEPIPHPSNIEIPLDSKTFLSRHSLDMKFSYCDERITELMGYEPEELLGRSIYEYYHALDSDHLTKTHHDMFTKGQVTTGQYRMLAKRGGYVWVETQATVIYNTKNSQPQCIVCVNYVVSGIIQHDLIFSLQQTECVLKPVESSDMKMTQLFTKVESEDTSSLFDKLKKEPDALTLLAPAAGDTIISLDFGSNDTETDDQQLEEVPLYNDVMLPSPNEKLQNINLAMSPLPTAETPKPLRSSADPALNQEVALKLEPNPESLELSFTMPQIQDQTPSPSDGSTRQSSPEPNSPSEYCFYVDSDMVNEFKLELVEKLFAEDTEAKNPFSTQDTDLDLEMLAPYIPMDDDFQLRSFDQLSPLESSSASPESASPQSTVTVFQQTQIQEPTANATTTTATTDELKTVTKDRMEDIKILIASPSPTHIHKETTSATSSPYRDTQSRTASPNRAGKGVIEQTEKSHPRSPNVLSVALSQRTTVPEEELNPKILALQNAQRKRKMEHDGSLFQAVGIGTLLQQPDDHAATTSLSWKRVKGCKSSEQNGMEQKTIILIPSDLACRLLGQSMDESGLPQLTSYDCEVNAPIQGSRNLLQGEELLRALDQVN
# How it was run: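 In this multiplexed cell assay, HepG2 cells bearing transfected cis reporters are dosed for 24 h and reporter mRNA is read by RT-PCR plus capillary electrophoresis; signal increases and decreases are both scored against DMSO.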
# [7] = biological target: Hepatocyte nuclear factor 6 (Homo sapiens) (UniProt Q9UBC0); assay: ATG_HNF6_CIS: Attagene CIS-FACTORIAL HepG2 Assay for human Hepatocyte Nuclear Factor 6 (HNF6) (AID 2282952); settings: HepG2 Attagene cis-factorial HNF6 reporter transcription; actives raise or lower the signal
# Hepatocyte nuclear factor 6 (Homo sapiens), sequence (Q9UBC0 whole entry, looked up): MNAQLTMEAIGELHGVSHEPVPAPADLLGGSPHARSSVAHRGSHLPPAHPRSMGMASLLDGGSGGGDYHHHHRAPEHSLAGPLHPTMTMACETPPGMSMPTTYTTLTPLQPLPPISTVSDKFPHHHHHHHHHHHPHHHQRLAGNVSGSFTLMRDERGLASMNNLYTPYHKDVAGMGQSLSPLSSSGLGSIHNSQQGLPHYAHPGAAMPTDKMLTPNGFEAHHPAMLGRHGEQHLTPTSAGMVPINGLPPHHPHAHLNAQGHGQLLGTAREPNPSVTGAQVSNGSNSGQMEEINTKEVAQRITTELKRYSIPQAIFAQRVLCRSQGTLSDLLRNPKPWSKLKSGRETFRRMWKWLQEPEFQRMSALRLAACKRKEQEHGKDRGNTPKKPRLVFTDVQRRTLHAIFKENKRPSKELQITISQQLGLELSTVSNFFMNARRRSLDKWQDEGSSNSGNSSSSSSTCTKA
# How it was run: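 Cells are HepG2 carrying transiently transfected cis-promoter reporter units. Treatment lasts 24 h, after which reporter transcripts are reverse-transcribed, amplified, FAM-labelled and sized by capillary electrophoresis. DMSO serves as baseline.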
# [8] = biological target: Heat shock factor protein 1 (Homo sapiens) (UniProt Q00613); assay: ATG_HSE_CIS: Attagene CIS-FACTORIAL HepG2 Assay for human Heat Shock Transcription Factor 1 (HSE) (AID 2282953); settings: HepG2 HSE cis-reporter, Attagene RNA transcription; actives raise or lower the signal
# Heat shock factor protein 1 (Homo sapiens), sequence (Q00613 whole entry, looked up): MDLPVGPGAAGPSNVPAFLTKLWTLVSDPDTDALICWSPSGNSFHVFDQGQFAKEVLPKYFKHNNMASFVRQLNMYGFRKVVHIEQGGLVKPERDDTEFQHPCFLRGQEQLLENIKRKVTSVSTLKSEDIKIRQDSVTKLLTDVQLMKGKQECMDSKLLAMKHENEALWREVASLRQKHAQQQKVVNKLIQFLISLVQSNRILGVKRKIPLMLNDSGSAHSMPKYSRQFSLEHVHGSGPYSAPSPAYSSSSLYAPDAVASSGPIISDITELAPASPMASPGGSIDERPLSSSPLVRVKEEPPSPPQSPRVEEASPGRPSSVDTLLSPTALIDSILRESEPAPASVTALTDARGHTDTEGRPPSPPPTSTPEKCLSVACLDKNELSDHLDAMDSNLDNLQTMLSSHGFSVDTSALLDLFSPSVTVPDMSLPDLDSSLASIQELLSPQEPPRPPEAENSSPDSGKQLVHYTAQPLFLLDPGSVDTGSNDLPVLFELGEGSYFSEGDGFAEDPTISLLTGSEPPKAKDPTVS
# How it was run: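 HepG2 cells transfected with cis-promoter reporter units sensing endogenous transcription factor activity; reporter mRNA quantified 24 h post-dose by RT-PCR and capillary electrophoresis of 6-FAM-labelled products. Bidirectional fitting against DMSO.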
# [9] = ATG_MRE_CIS: Attagene CIS-FACTORIAL HepG2 Assay for human Metal Responsive Element (MRE) (AID 2282954); settings: HepG2 MRE cis-reporter transcription, Attagene multiplex; actives raise or lower the signal
# How it was run: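 Transient MRTU transfection of HepG2 (FuGene 6); 24 h dosing; total RNA → oligo(dT) RT, PCR, 6-FAM primer extension, HpaI cut, CE. Bidirectional fit vs DMSO.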
# [10] = biological target: Paired box protein Pax-6 (Homo sapiens) (UniProt P26367); assay: ATG_Pax6_CIS: Attagene CIS-FACTORIAL HepG2 Assay for human Paired Box 6 (PAX6) (AID 2282956); settings: HepG2 CIS-FACTORIAL PAX6 reporter transcription, RNA readout; actives raise or lower the signal
# Paired box protein Pax-6 (Homo sapiens), sequence (P26367 whole entry, looked up): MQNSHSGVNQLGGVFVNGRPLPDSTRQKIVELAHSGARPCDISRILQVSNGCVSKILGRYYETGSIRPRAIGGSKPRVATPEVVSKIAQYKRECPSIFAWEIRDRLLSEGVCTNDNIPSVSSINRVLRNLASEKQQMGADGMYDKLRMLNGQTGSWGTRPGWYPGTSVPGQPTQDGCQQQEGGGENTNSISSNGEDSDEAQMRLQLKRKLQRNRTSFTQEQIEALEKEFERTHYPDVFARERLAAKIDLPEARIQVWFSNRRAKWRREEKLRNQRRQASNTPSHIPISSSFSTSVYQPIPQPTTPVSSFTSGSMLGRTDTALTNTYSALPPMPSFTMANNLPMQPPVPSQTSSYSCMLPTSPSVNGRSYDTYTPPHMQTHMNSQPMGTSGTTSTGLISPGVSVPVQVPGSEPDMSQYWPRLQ
# How it was run: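 HepG2 cells transiently transfected with cis-promoter-driven multiplexed reporter units sensing endogenous transcription factor activity; 24 h chemical exposure. Reporter mRNA quantified by RT-PCR, 6-FAM labelling, HpaI digestion and capillary electrophoresis; bidirectional fit versus DMSO baseline.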
# [11] = ATG_PXRE_CIS: Attagene CIS-FACTORIAL HepG2 Assay for human Pregnane X Receptor Element (PXRE) (AID 2282957); settings: HepG2 Attagene CIS-FACTORIAL PXRE reporter, mRNA; actives raise or lower the signal
# How it was run: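 Multiplexed cis-reporter assay in transiently transfected human HepG2 cells; 24 h chemical exposure. Reporter transcripts quantified by RT-PCR with fluorescent labeling and capillary electrophoresis.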
# [12] = ATG_PPRE_CIS: Attagene CIS-FACTORIAL HepG2 Assay for human Peroxisome Proliferator-activated Response Element (PPRE) (AID 2282958); settings: HepG2 PPRE cis-element reporter, Attagene transcription factor profiling; actives raise or lower the signal
# How it was run: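 Multiplexed reporter transcription units under cis-regulatory promoters were transfected into HepG2 cells to capture endogenous factor activity. A 24 h incubation preceded RNA isolation and fluorescent RT-PCR fragment analysis.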
# [13] = ATG_RORE_CIS: Attagene CIS-FACTORIAL HepG2 Assay for human RAR-related Orphan Receptor Element (RORE) (AID 2282959); settings: HepG2 Attagene cis-factorial RORE reporter, mRNA; actives raise or lower the signal
# How it was run: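 Fluorescence intensity of reporter-specific cDNA fragments, separated by capillary electrophoresis, gives the signal. Source: HepG2 liver cells transiently transfected with cis-element reporters and exposed 24 h; DMSO-normalized bidirectional fit.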
# [14] = ATG_Sox_CIS: Attagene CIS-FACTORIAL HepG2 Assay for human SRY-box transcription factor (SOX) (AID 2282960); settings: HepG2 Attagene cis-factorial SOX reporter, mRNA; actives raise or lower the signal
# How it was run: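 After 24 h of chemical treatment, transfected HepG2 reporter cells are lysed for total RNA. Transcript levels come from RT-PCR with labelled primer extension and capillary electrophoresis, analysed bidirectionally versus DMSO.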
# [15] = ATG_SREBP_CIS: Attagene CIS-FACTORIAL HepG2 Assay for human Sterol Regulatory Element Binding (SREBP) (AID 2282962); settings: HepG2 Attagene cis-factorial SREBP reporter, mRNA; actives raise or lower the signal
# How it was run: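 HepG2 cells transiently transfected with multiplexed cis-promoter reporter units sensing endogenous transcription factors; reporter mRNA measured 24 h after dosing by RT-PCR, 6-FAM labeling, HpaI digestion and capillary electrophoresis. Bidirectional fit versus DMSO.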
# [16] = biological target: Signal transducer and activator of transcription 3 (Homo sapiens) (UniProt P40763); assay: ATG_STAT3_CIS: Attagene CIS-FACTORIAL HepG2 Assay for human Signal Transducer and Activator of Transcription 3 (STAT3) (AID 2282963); settings: HepG2, Attagene cis-factorial STAT3 reporter transcription; actives raise or lower the signal
# Signal transducer and activator of transcription 3 (Homo sapiens), sequence (P40763 whole entry, looked up): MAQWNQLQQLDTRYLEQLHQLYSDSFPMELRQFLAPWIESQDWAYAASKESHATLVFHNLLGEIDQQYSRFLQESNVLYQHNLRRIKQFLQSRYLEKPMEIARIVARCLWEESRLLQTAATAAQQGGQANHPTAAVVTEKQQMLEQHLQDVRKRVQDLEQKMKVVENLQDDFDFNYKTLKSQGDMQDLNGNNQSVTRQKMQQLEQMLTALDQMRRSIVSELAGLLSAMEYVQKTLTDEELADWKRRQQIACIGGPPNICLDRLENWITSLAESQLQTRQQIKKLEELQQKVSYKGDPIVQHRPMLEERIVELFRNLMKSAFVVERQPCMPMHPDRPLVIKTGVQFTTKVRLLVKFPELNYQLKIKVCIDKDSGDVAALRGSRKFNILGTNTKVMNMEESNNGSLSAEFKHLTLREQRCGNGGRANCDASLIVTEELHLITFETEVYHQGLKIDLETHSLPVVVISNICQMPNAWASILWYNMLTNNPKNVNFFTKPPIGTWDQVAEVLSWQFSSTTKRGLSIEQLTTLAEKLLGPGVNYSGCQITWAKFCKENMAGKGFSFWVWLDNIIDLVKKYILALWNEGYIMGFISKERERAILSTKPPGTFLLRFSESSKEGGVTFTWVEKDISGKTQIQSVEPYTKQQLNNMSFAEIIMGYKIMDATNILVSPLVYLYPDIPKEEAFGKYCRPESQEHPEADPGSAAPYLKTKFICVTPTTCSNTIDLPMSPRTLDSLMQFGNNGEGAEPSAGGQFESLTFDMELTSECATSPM
# How it was run: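 Endogenous STAT3-responsive cis-element activity was read in transiently transfected HepG2 cells after 24 h treatment. Reporter transcripts were quantified via RT-PCR and capillary electrophoresis, with DMSO as negative control and bidirectional curve fitting.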
# [17] = ATG_TA_CIS: Attagene CIS-FACTORIAL HepG2 Assay for human TA Basal Promoter (AID 2282964); settings: HepG2 Attagene CIS-factorial TA basal promoter reporter; actives raise or lower the signal
# How it was run: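 HepG2 cells transiently transfected with multiple reporter units under cis promoter elements, reporting endogenous transcription factor activity; this endpoint tracks the TA basal promoter as background control. Reporter mRNA after 24 h dosing measured by RT-PCR/capillary electrophoresis; bidirectional fits versus DMSO.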
# [18] = ATG_TCF_b_cat_CIS: Attagene CIS-FACTORIAL HepG2 Assay for human T-Cell-Factor with beta-catenin (TCF/b-cat) (AID 2282965); settings: HepG2 TCF/beta-catenin cis-reporter transcription, actives raise or lower the signal
# How it was run: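 Measured: reporter mRNA in HepG2 transiently transfected with cis-promoter reporter units, 24 h after chemical addition. Fitting was bidirectional, DMSO as negative control.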
# [19] = ATG_PBREM_CIS: Attagene CIS-FACTORIAL HepG2 Assay for human Phenobarbital-responsive Enhancer Module (PBREM) (AID 2282955); settings: HepG2 PBREM cis-reporter, Attagene multiplexed transcription; actives raise or lower the signal
# How it was run: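 After a 24 h incubation with test chemical, transfected HepG2 cells yield total RNA; reporter-specific RT-PCR products are fluorescently labelled, HpaI-digested and resolved by capillary electrophoresis against ROX size standards.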
# [20] = biological target: Transcription factor Sp1 (Homo sapiens) (UniProt P08047); assay: ATG_Sp1_CIS: Attagene CIS-FACTORIAL HepG2 Assay for human Specificity Protein 1 (Sp1) (AID 2282961); settings: HepG2 Sp1 cis-reporter transcription, actives raise or lower the signal
# Transcription factor Sp1 (Homo sapiens), sequence (P08047 whole entry, looked up): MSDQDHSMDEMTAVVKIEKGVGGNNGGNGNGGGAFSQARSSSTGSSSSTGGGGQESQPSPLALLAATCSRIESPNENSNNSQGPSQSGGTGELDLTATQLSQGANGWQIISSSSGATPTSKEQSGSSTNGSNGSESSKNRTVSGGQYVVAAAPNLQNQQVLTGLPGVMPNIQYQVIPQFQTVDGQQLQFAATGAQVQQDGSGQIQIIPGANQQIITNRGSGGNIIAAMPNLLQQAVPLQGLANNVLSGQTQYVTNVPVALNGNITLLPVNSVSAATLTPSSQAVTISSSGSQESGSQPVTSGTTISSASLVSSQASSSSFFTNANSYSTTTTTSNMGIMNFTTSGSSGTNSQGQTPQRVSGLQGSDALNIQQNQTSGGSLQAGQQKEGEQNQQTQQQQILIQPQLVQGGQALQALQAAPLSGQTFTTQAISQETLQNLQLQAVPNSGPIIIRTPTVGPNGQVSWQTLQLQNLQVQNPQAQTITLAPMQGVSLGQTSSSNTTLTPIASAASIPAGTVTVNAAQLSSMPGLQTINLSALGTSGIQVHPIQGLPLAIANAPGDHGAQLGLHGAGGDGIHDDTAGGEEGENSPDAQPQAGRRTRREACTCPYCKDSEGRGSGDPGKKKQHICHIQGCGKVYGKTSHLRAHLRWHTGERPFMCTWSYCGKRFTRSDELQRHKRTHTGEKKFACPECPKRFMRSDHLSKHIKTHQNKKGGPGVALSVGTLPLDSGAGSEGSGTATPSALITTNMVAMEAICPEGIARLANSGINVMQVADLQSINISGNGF
# How it was run: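 Sp1-driven reporter mRNA, read as capillary electrophoresis fluorescence after RT-PCR, in transiently transfected HepG2 cells dosed for 24 h; signal change in either direction relative to DMSO.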
smiles,measurement,setting,value
CN1C(=O)N(c2ccccc2Br)Cc2cnc(Nc3ccc4c(c3)OCC(CO)O4)nc21 (stereo not given),outcome,[1],inactive
same,outcome,[2],inactive
same,outcome,[3],inactive
same,outcome,[4],inactive
same,outcome,[5],inactive
same,AC50,[6],9.59 µM (active)
same,outcome,[7],inactive
same,outcome,[8],inactive
same,AC50,[9],33.2 µM (active)
same,outcome,[10],inactive
same,outcome,[11],inactive
same,AC50,[12],2.65 µM (active)
same,AC50,[13],1.84 µM (active)
same,outcome,[14],inactive
same,AC50,[15],21.1 µM (active)
same,outcome,[16],inactive
same,AC50,[17],15.8 µM (active)
same,AC50,[18],0.116 µM (active)
CO[C@H]1/C=C/O[C@@]2(C)Oc3c(C)c(O)c4c(O)c(c(/C=N/N5CCN(C)CC5)c(O)c4c3C2=O)NC(=O)/C(C)=C\C=C\[C@H](C)[C@H](O)[C@@H](C)[C@@H](O)[C@@H](C)[C@H](OC(C)=O)[C@@H]1C,outcome,[3],inactive
same,outcome,[4],inactive
same,outcome,[5],inactive
same,outcome,[7],inactive
same,outcome,[8],inactive
same,outcome,[9],inactive
same,outcome,[19],inactive
same,outcome,[10],inactive
same,AC50,[11],461 nM (active) and 369 nM (active)
same,outcome,[12],inactive
same,outcome,[13],inactive
same,outcome,[14],inactive
same,outcome,[15],inactive
same,outcome,[16],inactive
same,outcome,[17],inactive
same,outcome,[18],inactive
NC(=O)c1nc(-c2cccc(-c3cc(F)ccc3OCC(F)(F)C(F)(F)F)c2)n[nH]1,AC50,[1],51.6 µM (active)
same,outcome,[2],inactive
same,outcome,[3],inactive
same,outcome,[4],inactive
same,outcome,[5],inactive
same,AC50,[6],2.7 µM (active)
same,outcome,[7],inactive
same,AC50,[8],59.9 µM (active)
same,AC50,[9],51.2 µM (active)
same,AC50,[10],24.3 µM (active)
same,AC50,[11],8.11 µM (active)
same,outcome,[14],inactive
same,AC50,[15],10.3 µM (active)
same,outcome,[16],inactive
same,AC50,[17],43.7 µM (active)
same,AC50,[18],33 µM (active)
c1ccc2ccccc2c1,outcome,[1],inactive
same,outcome,[3],inactive
same,outcome,[4],inactive
same,outcome,[5],inactive
same,outcome,[6],inactive
same,AC50,[7],100 µM (active)
same,outcome,[7],inactive
same,outcome,[8],inactive
same,outcome,[9],inactive
same,outcome,[10],inactive
same,outcome,[11],inactive
same,outcome,[12],inactive
same,outcome,[13],inactive
same,outcome,[14],inactive
same,outcome,[20],inactive
same,outcome,[15],inactive
same,outcome,[16],inactive
same,outcome,[17],inactive
same,outcome,[18],inactive
CC(=O)N1CCN(c2ccc(OC[C@H]3CO[C@](Cn4ccnc4)(c4ccc(Cl)cc4Cl)O3)cc2)CC1,AC50,[1],48.5 µM (active)
same,outcome,[2],inactive
same,AC50,[3],15.1 µM (active)
same,outcome,[4],inactive
same,outcome,[5],inactive
same,outcome,[7],inactive
same,AC50,[8],55.6 µM (active)
same,AC50,[9],33.9 µM (active)
same,outcome,[19],inactive
same,AC50,[10],10 µM (active)
same,AC50,[11],0.942 µM (active)
same,outcome,[12],inactive
same,AC50,[13],1.58 µM (active)
same,outcome,[14],inactive
same,AC50,[15],5.24 µM (active)
same,outcome,[16],inactive
same,AC50,[17],4.84 µM (active)
same,AC50,[18],5.19 µM (active)
O=c1ccc2ccccc2o1,outcome,[1],inactive
same,outcome,[3],inactive
same,outcome,[4],inactive
same,outcome,[5],inactive
same,outcome,[6],inactive
same,outcome,[7],inactive
same,outcome,[8],inactive
same,outcome,[9],inactive
same,outcome,[19],inactive
same,outcome,[10],inactive
same,outcome,[11],inactive
same,outcome,[13],inactive
same,outcome,[14],inactive
same,outcome,[20],inactive
same,outcome,[15],inactive
same,outcome,[16],inactive
same,outcome,[17],inactive
same,outcome,[18],inactive
